According to the supplement of paper PMC11417369:
In all, about 25,000 sequences were measured (“ln(normalized median fluorescence intensity)”: median about 6.7, highest 2% from about 10 on). Shown is part of a subset that was picked to be rich in the highest values.

test system: PfHDP1 homeodomain (GST-tagged); test: gcPBM binding intensity (ln(normalized median fluorescence intensity)); higher = stronger DNA binding
How it was run: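 Binding intensity is the highest Masliner-normalised natural-log median intensity over replicate spots in either probe orientation. To obtain it, GST-tagged P. falciparum DNA-binding domains made in E. coli were incubated for 1 h on an Agilent 4 × 180k array of primer-extended double-stranded 36-bp intergenic genomic probes plus negative controls. Detection used Alexa488 anti-GST antibody with scanning at 488 nm.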

Sequence	gcPBM binding intensity (ln)
AAATAAAATCATAATGTGCGCATATAAATTTGTAGG [GTGCAC_site9662]	8.1
ATATATATTTAAAAAAGTACAGAAGAAAATAACCCA [XGTACX_site642]	7.19
AAATAAAAAGGGTGCACACAAAAATATATATATATA [CACACA_site1728]	10.4
AAAAAAAAAAAAAAAAGTACAAAAATATATATGCAT [XGTACX_site8392]	6.48
TTTGTATTACGTTTGTGTACATATACAATGTGTTTT [XGTACX_site7708]	6.38
TATATCTCATAGTATACACACACACCCACCCACATA [CACACA_site8513]	7.7
ACATAAAATAAATATACACACATATGTATATATCAT [CACACA_site7424]	6.52
TTTATTAAAATATTCTCACACACCAAAATATGTATG [CACACA_site932]	6.42
GGCGTATGTGTATATACACACCCACGTATATATATA [CACACA_site9046]	8.02
AATAATGTATAATGATGTACAAAAAAGGAAGACATA [XGTACX_site2474]	7.43
TATATATTTTTATGCACACACAAAGAAAATTTTCCT [CACACA_site2863]	10.8
CATATTTGTATATGCACACATAAATTTTTCCATTTC [CACACA_site3467]	10.2
AAAATATAATATAATGCACACATAAAACAAAAAAAA [CACACA_site8989]	9.76
TTATATTATATATATGTGCACATTTTTAAACTTGGA	10.7
TTATAATAGTTAATATGTACATATTTAATAAATAAT [XGTACX_site3183]	6.23
TCTTTCTTATTTTAATGATATTTATTCATTCCAGTT [CACACA_negctrl_site1679]	6.52
AAAAAAATGAAGAAATGTACAAATTTCATTAATTTT [XGTACX_site354]	6.05
AAGTTTATTATATATAAATTATTATATATATATATA [CACACA_negctrl_site189]	9.02
GTTTATTTATTTTATGTGCACATATAACAAAAAAAA	10.7
AAAAAATTAGATTATGCACACACACTAATAAATAAT [CACACA_site8604]	9.67

Sequence	gcPBM binding intensity (ln)
TGTATATAATCGAGTGCACACACAAAAAAAAAGTGA [CACACA_site8417]	10.1
ATTATGTTATTATTTTGTACACATAAATAATACGTT [XGTACX_site816]	6.61
CTTGTCATTGGGCACACACACATGTATAGGTTATTA [CACACA_site3058]	6.49
ACATGTCAAACATTTGCACACAAAAAAATAAAAATT [CACACA_site691]	10.2
TCACTATAATAATTTACACACATTTTAAGAAAATGT [CACACA_site3530]	6.61
TATTTTATATGAGGCACACAAATTTTAATTGTTATT [CACACA_site725]	5.99
CAAAATGATATGACAACACACAACCTATAGTAAGAC [CACACA_site1287]	6.91
TTTCAATGTGACACGTGTCCGTAAAATTACATAATT [XGTACX_site7073]	6.61
AATAAATACTAAATGGTGCAAAATTTTTTAACACTG	10
GTATCAATAAAAAACAGTACATATATAATATATTTA [XGTACX_site1083]	6.24
TACAAATATATAAAATGTACATATATATACATATTA [XGTACX_site3029]	6.13
TATATAGATATGATAGTGCATTTTTAGAAAACATAA [GTGCAC_site9962]	7.95
TAAATATATATATAAGTGCATTATATATATATATAA	9.53
ACAAATAAGTTTTGTAGTACTGTGTATATATATATA [XGTACX_site6901]	8.95
ATATTATATATATAGGTGCGAGTATTTTATAAATAT [GTGCAC_site9889]	6.93
TTGCAACTCTTCAATCGTACACATTATTTATTATAT [XGTACX_site1377]	6.89
AATTTTTTATATGTCACACATTTGTTATTATTATTA [CACACA_site4197]	6.51
TTTTTGTTACCTATTGTGCACTTCATATAAATTAAA	10.9
AAAAAATAGAATATGGGTACTAAAAAGATACAAACA [XGTACX_site4464]	6.84
ATGCACTCATTGTGCACACGCATATTACGAAAAGAA [CACACA_site2638]	10.8

Sequence	gcPBM binding intensity (ln)
TATACAAACTATGATGCACACATATATATATGTATA [CACACA_site8327]	8.97
AAATCAAACTTTGGTGTGCACAAATATATACATATA [GTGCAC_site9986]	11
TGAACATATTAAAATTGTACATATGCACAATATGTA [XGTACX_site6801]	9.28
ATACATAAAATTAAAACACACATTTTATTAAATACG [CACACA_site2167]	6.44
TAATGTTGAGAATTTTGTACATATAGATCAATTTAT [XGTACX_site5426]	6.33
TTTGTAGTTTGCACATGTACACATTTCAAAATAAAG [XGTACX_site7568]	10.7
TTCATATATAATTGTACACACAAAAACGACATTGTG [CACACA_site2074]	7.05
TTATCTCTACAAAGTGCACACACGTAAAAACATATA [CACACA_site3957]	8.98
GAATAAAAAATATATGTGCACATATAAACTTAAAAT [GTGCAC_site9554]	10.7
ATAATATTTTAATGCACACACACAAAAAAAAAAAAA [CACACA_site2891]	9.96
TTAGTATATACATTTGCACACATTATTTTTTAACAT [CACACA_site2618]	10.5
AAATTCATAAAAATATTTTATAATTATATATAGAAT [TGCATGCA_negctrl_site343]	6.34
GGATTTATTTTATATACACACATACCTATATTTATA [CACACA_site7084]	6.84
AATATAAATATTAAAACACACATAAAAAGATTATTA [CACACA_site1764]	6.29
TTGTTCTTTTGAAAGGTGCAAAAGAAAAATAATTAA	9.53
TATTGTATTTCATATTGTACTAAAAAAAAAAAAAAG [XGTACX_site6694]	6.24
CATATATAAATATGTATGCACTTTAACAAAATGTAT	7.25
TATGGAAGAAAATATACACACAAAAAAAAAAAATGT [CACACA_site1486]	6.58
ATAGGCACTTTTTGCACACGTATGAATAACAAAATA [CACACA_site5069]	10.4
TTTTTTTTTTTTTAAACATGCAAAATATATAATTTT [TGCATGCA_site633]	6.44
